Screens (PubChem BioAssay)
Compounds with a hit are over-represented: about 2.2% of the library has one in this group of screens.
TWEAK-Fn14 inh = blocks TWEAK-Fn14 interaction in a reporter cell assay; TWEAK-stimulated Fn14 reporter cells, luciferase luminescence, 8 h; inhibition, % at 10 µM; actives 2% (n = 360,000); in the data active = inhibition above about 50%
HSP90 inh = HSP90 refolding inhibition in rabbit reticulocyte lysate; luciferase refolding luminescence, 3 h; inhibition, % at 5.6 µM; actives 0.91% (n = 290,000);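 active = inhibition above the screen-wide mean plus 3 SD, computed separately per campaign, cut at about 16% in these data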;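 note: 0% = DMSO wells and 100% = 60 µM geldanamycin wells; inhibitors lower the luminescence because luciferase stays unfolded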
TROY NFkB inh = TROY signaling inhibition; inhibition, % at 10 µM; actives 0.98% (n = 360,000); Q293 LMP1-TROYcd NF-kB luciferase reporter, 4 h; AID 1347056;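 active = compounds whose plate-normalised and pattern-corrected inhibition of the luciferase reporter signal at the single screening dose is 50% or more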
LGR2 inh = inhibitors of bursicon-induced Drosophila LGR2 receptor cAMP signaling. HEK293 LGR2, CRE-luciferase, bursicon-stimulated, 4 h. inhibition, % at 9.99 µM. actives 0.35% (n = 380,000). AID 720647;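 active = drop in luminescence signal, shown as inhibition above about 50% in the replicate tests, limit read from the data, passing the limit was not always enough; inconclusive = probably only some replicates passing the limit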;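 note: agonist challenge used bursicon conditioned medium at about half maximal strength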
An asterisk follows results filed as active; ? = inconclusive; . = no result given.

SMILES | TWEAK-Fn14 inh | HSP90 inh | TROY NFkB inh | LGR2 inh
Cc1cccc(C)c1NC(=O)CN(C)C(=O)c1cccc(S(=O)(=O)N2CCN(c3ccccc3)CC2)c1 | -8 | 1 | 23 | -1
COc1ccc2c3c([nH]c2c1)[C@H](CO)N(S(=O)(=O)c1cn(C)cn1)CC31CCN(Cc2ccccc2F)CC1 | . | . | . | 3
C=CCn1c(SCC(=O)Nc2sccc2C(N)=O)nc2sc(CC)cc2c1=O | 72* | -4 | 48 | .
C/C=C/c1ccc2c(c1)O[C@H](CN(C)C(=O)Nc1cc(F)ccc1F)[C@H](C)CN([C@H](C)CO)S2(=O)=O | . | . | . | 22
CCOC(=O)/C=C/C(=O)Nc1ccc(S(=O)(=O)Nc2c(C)cc(C)cc2C)cc1 | 27 | -2 | 50* | 17
Cc1cc2nc(-c3ccc(NC(=O)C(C)C)cc3)oc2cc1C | 15 | 0 | 11 | 5
OCc1cccc(-c2cnc3c(Nc4cccc(OC(F)(F)C(F)F)c4)nccn23)c1 | 57* | . | 42 | 66*
CCCNC(=O)C[C@@H]1CC[C@H]2[C@H](COc3ccc(NC(=O)Nc4c(C)noc4C)cc3C(=O)N2C)O1 | . | . | . | 7
COc1ccc(-c2csc(NC(=O)C3=NN(c4ccccc4)C(=O)CC3)n2)cc1 | 88* | 3 | 36 | 11
Cc1ccc(S(=O)(=O)n2nc(OC(=O)c3ccccc3C)cc2N)cc1 | 57* | -3 | 30 | 13
C[C@@H]1CN([C@@H](C)CO)C(=O)c2cc(NS(=O)(=O)c3cn(C)cn3)ccc2O[C@@H]1CN(C)S(=O)(=O)c1cccs1 | . | . | . | 9
O=C(Nc1nc2c(s1)CCCC2)c1ccc(S(=O)(=O)N2CCCc3ccccc32)cc1 | 69* | 1 | 17 | 23
O=C(CSc1nnc2c(n1)[nH]c1ccccc12)N1CCCCC1 | 65* | 11 | 12 | -2
CC(=O)NNc1nc2ccccc2s1 | 89* | 3 | 83* | .
Cc1ccc(C2C3=C(CC(C)(C)CC3=O)NC3=C2C(=O)CC(C)(C)C3)o1 | 84* | -3 | . | .
c1ccc2c(Nc3nc(N4CCOCC4)c4ccccc4n3)cccc2c1 | 52* | 3 | 19 | 8
Cn1nnnc1Sc1ncnc2scc(-c3ccc(F)cc3)c12 | 57* | 2 | 29 | .
COCC(C)n1c(C)cc(C(=O)COC(=O)c2cnc(Cl)c(Cl)c2)c1C (stereo not drawn) | -2 | . | 4 | 2
CC(=O)c1ccc(N=Nc2ccc(C)cc2)cc1 | 68* | 15 | 61* | 73*
COC(=O)c1ccc(COc2cccn3c(N(C)C(=O)CCC4CCCC4)c(C)nc23)cc1 | 52* | . | 45 | 1
CCn1c(C)nc2cc(C(=O)NNC(=O)c3ccc(C)cc3)ccc21 | 72* | . | 78* | -73
COCCNC(=O)[C@H]1[C@H](CO)[C@H]2Cn3c(ccc(-c4ccccc4OC)c3=O)[C@H]2N1C(=O)C1CCC1 | . | . | . | 7
Cc1cc(C)c(NS(=O)(=O)c2ccc(NC(=O)c3cccs3)cc2)c(C)c1 | 41 | -6 | 51* | 37
N#C[C@H]1[C@H](c2ccc(C#Cc3ccccc3F)cc2)[C@@H](CO)N1C(=O)C1CCC1 | . | . | . | 44
CC(=O)N(C)c1ccc(NS(=O)(=O)Cc2ccccc2)cc1 | 45 | 3 | 57* | .
SMILES | TWEAK-Fn14 inh | HSP90 inh | TROY NFkB inh | LGR2 inh
O=C(c1cc(=O)c2ccccc2o1)N1CCCc2ccccc21 | 52* | 1 | 28 | .
CC(=O)Nc1ccc(-c2ccnc(-c3ccc(NC(C)=O)cc3)n2)cc1 | 62* | -1 | -15 | -14
NCCc1c(-c2ccccc2)n(-c2ccccc2)c2ccccc12 | -22 | 4 | -14 | 58*
C[C@@H]1CN([C@H](C)CO)C(=O)c2cc(NC(=O)c3ccncc3)ccc2O[C@@H]1CN(C)S(=O)(=O)c1cccs1 | . | . | . | 4
CO[C@H]1CN(C)C(=O)c2cc(NS(=O)(=O)CC(F)(F)F)ccc2OC[C@@H](C)N(Cc2nccs2)C[C@H]1C | . | . | . | 6
Cc1ccc(C(=O)NC(=S)Nc2ccc(Oc3ccc(Cl)cc3)cc2)cc1 | 1 | 1 | 51* | .
O=C(C[C@@H]1CC[C@H](NS(=O)(=O)c2ccc(F)cc2)[C@H](CO)O1)NC1CCC1 | . | . | . | -5
C[C@@H]1CN([C@H](C)CO)C(=O)c2cc(NS(C)(=O)=O)ccc2O[C@@H](C)CCCCO[C@@H]1CN(C)C(=O)C1CCCCC1 | . | . | . | 0
COc1ccc(C#Cc2ccc3c(c2)O[C@H](CN(C)C(=O)CN2CCOCC2)[C@@H](C)CN([C@@H](C)CO)S3(=O)=O)cc1 | . | . | . | 12
COc1ccc(/C=C2\COc3ccccc3C2=O)cc1OC | 54* | 4 | -2 | -22
N=NC(=O)c1ccccc1Nc1c(O)[nH]c2ccccc12 | 53* | . | 6 | 5
C[C@@H]1CN([C@@H](C)CO)C(=O)c2cc(NC(=O)c3ccccc3)ccc2O[C@@H](C)CCCCO[C@H]1CN(C)C(=O)Cc1ccccc1 | . | . | . | -3
COC(=O)N1C(=O)[C@@](c2ccc(OC)cc2)(C(C)C)N1C(=O)OC | 57* | -2 | 16 | 28
CCOC(=O)NCc1ccc(CNC(=O)OCC)cc1 | 73* | 2 | . | .
CCCC(=O)Nc1ccc(Sc2ccc([N+](=O)[O-])cc2)cc1 | 0 | 0 | 42 | .
O=C(N[C@@H]1C=C[C@@H](CC(=O)N2CCc3ccccc3C2)O[C@H]1CO)C1CCOCC1 | . | . | . | 4
C(=C\c1ccccc1)/CN1CCN(C(CCc2ccccc2)c2nnnn2-c2ccc3c(c2)OCCO3)CC1 (stereo not drawn) | 20 | . | 15 | 13
O=C(Nc1ccc(Cl)cc1)Nc1nnc(CSCc2ccccc2)s1 | 25 | 2 | -7 | 4
COc1ccc(N(C)C(=O)c2cc3c(s2)-c2ccccc2OC3)c(OC)c1 | -34 | -1 | -4 | -5
COc1cc(OC)c(C(=O)C=Cc2ccc(OC)c(OC)c2)c(OC)c1 | -6 | . | 8 | 10
CCOC(=O)c1c(C(F)(F)F)cc(-c2ccc(F)cc2)nc1C | 12 | -1 | 15 | 9
C[C@H](CO)N1C[C@H](C)[C@H](CN(C)Cc2ccc(C(=O)Nc3ccccc3N)cc2)Oc2ccc(NC(=O)Cn3cnnn3)cc2CC1=O | . | . | . | -10
C[C@H]1CN([C@@H](C)CO)C(=O)CCCn2nncc2CO[C@@H]1CN(C)C(=O)Nc1ccc(C(F)(F)F)cc1 | . | . | . | 3
N/C(=N\OC(=O)c1ccc(Cl)c(Cl)c1)c1ccccn1 | 80* | -1 | 39 | 68*
CC(=O)Nc1cccc(NC(=O)c2ccc3c(c2)CCN3S(=O)(=O)c2ccccc2)c1 | 12 | -3 | -5 | 19
SMILES | TWEAK-Fn14 inh | HSP90 inh | TROY NFkB inh | LGR2 inh
O=C1CSC(c2cn(-c3ccccc3)nc2-c2ccccc2)N1Cc1ccco1 (stereo not drawn) | 26 | 3 | -4 | .
CCN(CC)CCNC(=O)c1ccc2c(c1NCCO)C(=O)c1ccccc1C2=O | 87* | 9 | 43 | .
C[C@H]1CN([C@@H](C)CO)C(=O)Cc2cc(NC(=O)Cn3cnnn3)ccc2O[C@H]1CN(C)S(=O)(=O)c1ccc(Cl)cc1 | . | . | . | 0
CCOC(=O)c1[nH]c2ccc(Cl)cc2c1-c1ccccc1 | 7 | 5 | 3 | .
Cc1nnc(SCC(=O)Nc2ccccc2NC(=O)CSc2nnc(C)s2)s1 | 9 | -1 | -2 | 1
C[C@@H]1CN([C@@H](C)CO)S(=O)(=O)c2ccc(-c3ccncc3)cc2O[C@H]1CN(C)C(=O)C1CCCCC1 | . | . | . | 13
CN(C)c1cccc2c(S(=O)(=O)Nc3ccccn3)cccc12 | 84* | -1 | 62* | .
CN(C)S(=O)(=O)Oc1cccc(C(=O)Nc2ccc(Cl)c(Cl)c2)c1 | 80* | -3 | 47 | .
